Screening results deposited in PubChem BioAssay by Sanford-Burnham Center for Chemical Genomics.
CYP2C9 inhib – inhibitors of human CYP2C9; inhibition, % at 5 µM; CYP2C9 Supersomes, luciferin-H conversion, luminescence; hit rate 20% among 96,000; P11712;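 active means blocking of liver enzyme CYP2C9 beyond about 50% at 5 µM, limit read from the data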
CYP2C19 inhib – blocks human cytochrome P450 2C19 | P33261 | CYP2C19 Supersomes, luciferin-H EGE luminescence, 30 min | inhibition, % at 5 µM | hit rate 21% among 96,000;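 active means CYP2C19 inhibition above a set limit at 5 µM in the primary screen, cut at about 50% in these data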
Pyk2 oligo antag – blocks oligomerization of human Pyk2 in cells; Q14289; Q293 cells, Pyk2 FERM NanoBiT luminescence; hits give low values; z-score (the deposit names both 25 µM and 10 µM); hit rate 0.83% among 99,000; AID 1347419;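 active means Z-score of -3 or lower, scaled per plate to the spread of control and sample wells; inactive means z-score above -3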;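 further: negative z-score means lost luminescence so less FERM oligomerization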
CYP2C19 act – cytochrome P450 2C19 (human) activation. 96,000 tested, under 10 active. recombinant CYP2C19, luciferin-H EGE luminescence; hits give high values; 0 = fully inhibited enzyme, 1 = untreated enzyme. activation factor at 5 µM. P33261;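 active means activation factor of at least 2 at 5 µM in the primary screen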
CYP2C9 act – increases human cytochrome P450 2C9 activity; P11712; recombinant CYP2C9, luciferin-H conversion, luminescence; hits give high values; factor 1 = untreated enzyme, 0 = blocked; activation factor at 5 µM; hit rate 1.4% among 96,000; AID 1024;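 active means activation factor of 2 or more for CYP2C9 at a 5 µM dose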
Of the large screens only hits and unclear results are named; the others gave an inactive call. Most compounds without a hit are left out; they make up all but 28% or so of the library.

CCNC(=S)NN(c1ccccc1)c1ccccc1	CYP2C19 inhib 96
Cc1cccc(NC(=O)C23CCC(C)(/C(=N/O)C2)C3(C)C)c1 (stereo not drawn)	none
COc1ccc(CCNC(=O)Cn2nnc(-c3ccccc3F)n2)cc1OC	CYP2C9 inhib 64.7
N#Cc1c(NC(=O)CSc2nc3c(c(C(F)(F)F)n2)CCc2ccccc2-3)sc2c1CCCC2	none
O=C(NCC(=O)N(Cc1ccccc1)C(C(=O)NC1CCCC1)c1ccncc1)c1ccco1 (stereo not drawn)	none (no result: CYP2C9 inhib, CYP2C19 inhib, CYP2C19 act, CYP2C9 act)
O=C(CN1C(=O)COc2ccccc21)NCCC1=CCCCC1	CYP2C19 inhib 81
COc1ccc(-c2cc(C(=O)Nc3cc(C)n(Cc4ccc(Cl)cc4)n3)no2)cc1OC	none
Cc1ccccc1-n1cnnc1SCC(=O)N1CCN(c2ccccc2)CC1	none
CCCn1cnc2cc(NCc3cccc(OC)c3)ccc21	CYP2C19 inhib 59.1
OC(CN1CCN(c2ccccn2)CC1)Cn1c2ccccc2c2ccccc21 (stereo not drawn)	CYP2C9 inhib 54, CYP2C19 inhib 57
CCCNC(=O)COC(=O)CCC(=O)c1ccc(F)cc1	none
Cn1c2c(c3ccccc31)CC/C2=N\O	CYP2C19 inhib 79
COc1cc(-n2nnnc2SCC(=O)N2CCN(c3ccc(F)cc3)CC2)c(OC)cc1Cl	none
COc1ccc(S(=O)(=O)Nc2ccc(S(=O)(=O)Nc3nc(C)cc(C)n3)cc2)cc1OC	none
c1cc(-c2noc(CC3CCCCC3)n2)ccn1	CYP2C9 inhib 77, CYP2C19 inhib 99
O=C(NCCN1CCOCC1)c1cn(-c2ccccc2)nc1-c1cccs1	none
CCN(CC(=O)Nc1cc(C)nn1-c1nc(C)cc(C)n1)Cc1ccccc1	CYP2C9 inhib 83, CYP2C19 inhib 69
N#Cc1c(NC(=O)CSc2ncn[nH]2)sc2c1CCCC2	CYP2C9 inhib 78.7
Cc1ccc(OC(=O)CCC(=O)N2CCc3ccccc32)cc1	none
Cc1cc(C(=O)NCCCn2ccnc2)cs1	CYP2C9 inhib 65.8, CYP2C19 inhib 88.4
COc1ccc(C2CC(c3cccs3)=NN2C(=O)CSC2=NN3CCCC(=O)N=C3S2)cc1 (stereo not drawn)	none (no result: Pyk2 oligo antag)
COc1ccc(N(C(=O)Cc2cccs2)C(C(=O)NC2CCCCC2)c2cccn2C)cc1OC (stereo not drawn)	none (no result: CYP2C9 inhib, CYP2C19 inhib, CYP2C19 act, CYP2C9 act)
CCn1c(=O)c(=O)[nH]c2cc(C(=O)N3CCN(c4ccccc4F)CC3)ccc21	none
CS(=O)(=O)N(CC(=O)N1CCc2ccccc2C1)Cc1ccccc1	CYP2C9 inhib 80, CYP2C19 inhib 86
COc1cccc(NC(=O)Cn2nnc(-c3ccccc3N)n2)c1	CYP2C19 inhib 51.9
COC(=O)c1ccc(C(=O)OC)c(N)c1	none (no result: Pyk2 oligo antag)
C1=C(c2ccccc2)CCN(c2ncnc3nc[nH]c23)C1	CYP2C19 inhib 53.6 (no result: Pyk2 oligo antag)
c1ccc(-n2ncc3c(NCc4cccnc4)ncnc32)cc1	CYP2C9 inhib 69
COCCCn1c(-c2ccccc2Cl)n[nH]c1=S	none
Cn1c(=O)c2cc(NC(=O)c3ccccc3Cl)c(=O)oc2n(C)c1=O	none
c1ccc(CNc2ccc3ccccc3n2)nc1	CYP2C19 inhib 75
COc1ccc(OCCOC(=O)c2ccc(-n3cnnn3)cc2)cc1	CYP2C9 inhib 73
CC1CCc2c(nc3ncnn3c2N2CCN(c3ccccc3)CC2)C1 (stereo not drawn)	CYP2C9 inhib 90.0
CCn1c2ccccc2c2cnc(N=CN(C)C)c(C#N)c21	none
CCOC(=O)C1CCCCN1Cc1ccc(C(F)(F)F)cc1 (stereo not drawn)	CYP2C9 inhib 62, CYP2C19 inhib 97
O=C(Nc1ccc(OC(F)F)c(Cl)c1)c1cccc(OC(F)F)c1	CYP2C19 inhib 88
O=C(CCc1ccccc1)N1CCN(CCO)CC1	none (no result: Pyk2 oligo antag)
CCc1nc2ccccc2c(C(=O)OCC(=O)NCc2ccco2)c1C	CYP2C19 inhib 56
O=C(CCCCCn1c(=O)[nH]c2ccccc2c1=O)NCCCN1CCN(c2ccccc2F)CC1	none
O=C(CSCCNS(=O)(=O)c1ccccc1)Nc1ccccc1	CYP2C19 inhib 92.4
Cc1ccc(C)c(NC(=O)CSc2nnc(-c3ccccc3)o2)c1	CYP2C19 inhib 55.8 (no result: Pyk2 oligo antag)
CCc1ccccc1S(=O)(=O)Cc1ccc(C(=O)N2CCN(c3ccccn3)CC2)o1	none (no result: Pyk2 oligo antag)
CN(Cc1ccccc1)Cc1nc2c([nH]1)c(=O)n(C)c(=O)n2C	none (no result: CYP2C9 inhib, CYP2C19 inhib, CYP2C19 act, CYP2C9 act)
CCSc1nc(-c2ccc(OC)cc2)cc(-c2ccccc2)c1C#N	CYP2C9 inhib 66
O=C(CCN1C(=O)COc2ccccc21)NCCC1=CCCCC1	CYP2C19 inhib 63
Cc1cccc(NC(=O)CC2SC(=O)N(c3ccccc3)C2=O)c1 (stereo not drawn)	none
O=S1(=O)CC(O)C(N2CCCCC2)C1 (stereo not drawn)	none (no result: CYP2C9 inhib, CYP2C19 inhib, CYP2C19 act, CYP2C9 act)
COC(=O)c1nc(NC(=O)C(C)(C)C)n[nH]1	none
CC(NC(=O)COC(=O)c1cn(-c2ccccc2)nc1-c1cccs1)c1ccccc1 (stereo not drawn)	CYP2C9 inhib 66.8
COC(=O)C1=C(C)N(C)C(C)=C(C(=O)OC)C1c1ccccc1C	CYP2C9 inhib 96, CYP2C19 inhib 98
O=c1c2c3c(sc2nc2sc(CN4CCOCC4)cn12)CCCC3	none
COc1ccc(S(=O)(=O)N2CCC[C@H]2C(=O)NC2=NCCS2)cc1	none
O=C(CN1CCN(c2cccc(Cl)c2)CC1)N1CCCC1	none
c1ccc2c(c1)NC1(CCCCCC1)n1c-2nc2ccccc21	CYP2C9 inhib 51
Cc1ccc(OCC(=O)N2CCCc3ccccc32)cc1	none (no result: CYP2C9 inhib, CYP2C19 inhib, CYP2C19 act, CYP2C9 act)
CCC(CC)C(=O)c1c[nH]c(C(=O)NCCCN2CCOCC2)c1	none
O=C(NCc1cccnc1)c1cccc(S(=O)(=O)N2CCCCC2)c1	CYP2C19 inhib 65
COc1cc(C(=O)OC(C)CN2CCOCC2)cc(OC)c1OC (stereo not drawn)	none
CCOC(=O)N1CCC2(CC1)C(C#N)=C(N)Oc1n[nH]c(C)c12	CYP2C19 inhib 50.0
COc1ccc(Cl)cc1NC(=O)CCc1ccccc1	CYP2C19 inhib 83, CYP2C9 act 3
CCOC(=O)C1(Cc2ccc(O)cc2)NC(c2ccco2)C2C(=O)N(c3ccccc3F)C(=O)C21 (stereo not drawn)	none
CCOC(=O)C1CCCCN1Cc1ccccc1C(F)(F)F (stereo not drawn)	CYP2C9 inhib 52, CYP2C19 inhib 95
Nc1c(C(=O)OCC2CCCO2)c2nc3ccccc3nc2n1-c1ccc2c(c1)OCCO2 (stereo not drawn)	CYP2C9 inhib 59, CYP2C19 inhib 54 (no result: Pyk2 oligo antag)
COc1cc(OC)c(OC)cc1CN1CCc2ccccc2C1	CYP2C19 inhib 52
COc1ccc(OC)c(NC(=O)C2CCC(CNc3c(N4CCC(C)CC4)c(=O)c3=O)CC2)c1 (stereo not drawn)	none (no result: Pyk2 oligo antag)
